In PubChem BioAssay (EPA / NIEHS):
Activity calls are given as the source filed them. How the source made its calls: active means hit-call score of the fitted dose curve at least 0.9, where 1 is the maximum; inactive means score below 0.9.

Tests used:
[1] = target: CCAAT/enhancer-binding protein beta (Homo sapiens) (UniProt P17676); experiment: ATG_C_EBP_CIS: Attagene CIS-FACTORIAL HepG2 Assay for human CCAAT/Enhancer Binding Protein (C/EBP) beta (AID 2282927); settings: HepG2 Attagene cis-factorial transcription factor reporter; actives raise or lower the signal
Chain of CCAAT/enhancer-binding protein beta (Homo sapiens) (P17676 whole entry, looked up): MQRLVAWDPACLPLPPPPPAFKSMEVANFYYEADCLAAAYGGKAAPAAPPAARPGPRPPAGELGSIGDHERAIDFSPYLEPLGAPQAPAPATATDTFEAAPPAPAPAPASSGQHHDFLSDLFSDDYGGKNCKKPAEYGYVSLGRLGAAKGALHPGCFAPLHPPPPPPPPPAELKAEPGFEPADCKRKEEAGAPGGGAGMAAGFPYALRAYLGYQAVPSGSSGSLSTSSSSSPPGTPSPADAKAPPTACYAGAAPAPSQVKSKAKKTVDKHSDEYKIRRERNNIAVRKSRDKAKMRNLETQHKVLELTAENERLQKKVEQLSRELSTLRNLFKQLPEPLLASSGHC
Method in brief: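 Following a 24 h incubation with test chemical, transfected HepG2 cells yielded RNA whose reporter transcripts were quantified by RT-PCR and fluorescent capillary electrophoresis, with DMSO serving as baseline for bidirectional fitting.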

[2] = ATG_CMV_CIS: Attagene CIS-FACTORIAL HepG2 Assay for human CMV (Internal Marker) (AID 2282928); settings: HepG2 CMV promoter reporter, transcription factor profiling; actives raise or lower the signal;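 further: endpoint acts as a background internal control marker rather than a target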
Method in brief: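 After transient transfection of HepG2 with reporter transcription units driven by cis-regulatory promoters, cells receive test chemical for 24 h. Labeled reporter amplicons, digested with HpaI, are sized and quantified by capillary electrophoresis against DMSO.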

[3] = ATG_AP_1_CIS: Attagene CIS-FACTORIAL HepG2 Assay for human Activator Protein 1 (AP-1) (AID 2282931); settings: HepG2 Attagene cis-factorial AP-1 reporter mRNA; actives raise or lower the signal
Method in brief: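 Cis-regulated reporter units transiently expressed in HepG2 report endogenous transcription-factor activity. Signal: reporter mRNA at 24 h, via RT-PCR and fluorescent capillary electrophoresis. Endpoint derived by bidirectional fitting, DMSO as negative control.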

[4] = ATG_AP_2_CIS: Attagene CIS-FACTORIAL HepG2 Assay for human Activator Protein 2 (AP-2) (AID 2282932); settings: HepG2 AP-2 cis-reporter, Attagene transcription factor profiling; actives raise or lower the signal
Method in brief: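 HepG2 cells were transiently transfected with multiple cis-promoter reporter transcription units and dosed for 24 h. Reporter mRNA was measured by RT-PCR with capillary electrophoresis fluorescence; bidirectional fits relative to DMSO baseline.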

[5] = ATG_BRE_CIS: Attagene CIS-FACTORIAL HepG2 Assay for human Bone Morphogenetic Protein (BMP) Response Element (BRE) (AID 2282933); settings: HepG2 BMP response element reporter, Attagene transcription factor profiling; actives raise or lower the signal
Method in brief: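 HepG2 cells transiently transfected with CIS reporter units (endogenous TF activity, BMP response element), dosed 24 h. Reporter mRNA quantified by RT-PCR, fluorescent labelling and capillary electrophoresis; bidirectional fit vs DMSO baseline.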

[6] = ATG_E_Box_CIS: Attagene CIS-FACTORIAL HepG2 Assay for human Enhancer Box (E-box) (AID 2282936); settings: HepG2 E-box cis-reporter transcription, actives raise or lower the signal
Method in brief: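 HepG2 cells transiently transfected with multiplexed cis-element reporter units sensing endogenous transcription factor activity; 24 h compound exposure. Reporter mRNA measured by RT-PCR, 6-FAM primer extension, HpaI digestion and capillary electrophoresis; bidirectional fit versus DMSO.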

[7] = ATG_M_61_CIS: Attagene CIS-FACTORIAL HepG2 Assay for M61 Transcription Factor (Internal Marker) (AID 2282937); settings: HepG2 Attagene CIS-FACTORIAL M61 internal marker reporter; actives raise or lower the signal
Method in brief: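 Background-control endpoint: HepG2 cells with cis-regulated reporter constructs, 24 h exposure, reporter mRNA detected via fluorescent primer extension and capillary electrophoresis; values from bidirectional fitting with DMSO baseline.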

[8] = ATG_EGR_CIS: Attagene CIS-FACTORIAL HepG2 Assay for human Early Growth Response 1 (EGR1) (AID 2282938); settings: HepG2 Attagene CIS-FACTORIAL EGR reporter mRNA; actives raise or lower the signal
Method in brief: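 Endpoint derived by bidirectional fitting versus DMSO vehicle. Method: cis-promoter reporter units transfected into HepG2, 24 h dosing, RNA isolation, RT-PCR with 6-FAM primer extension and HpaI digestion, then capillary electrophoresis fluorescence detection.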

[9] = ATG_Ets_CIS: Attagene CIS-FACTORIAL HepG2 Assay for human Erythroblast Transformation Specific (ETS) (AID 2282941); settings: HepG2 ETS cis-reporter transcription, actives raise or lower the signal
Method in brief: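 Human HepG2 hepatoma cells were transiently transfected with promoter-driven reporter constructs and treated for 24 hours. Reporter transcripts were quantified by RT-PCR with fluorescent primer extension; bidirectional curve fitting used DMSO as reference.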

[10] = target: Hepatocyte nuclear factor 3-beta (Homo sapiens) (UniProt Q9Y261); experiment: ATG_FoxA2_CIS: Attagene CIS-FACTORIAL HepG2 Assay for human Forkhead box A2 (FOXA2) (AID 2282942); settings: HepG2 cis-reporter transcription factor activity, 24 h; actives raise or lower the signal
Chain of Hepatocyte nuclear factor 3-beta (Homo sapiens) (Q9Y261 whole entry, looked up): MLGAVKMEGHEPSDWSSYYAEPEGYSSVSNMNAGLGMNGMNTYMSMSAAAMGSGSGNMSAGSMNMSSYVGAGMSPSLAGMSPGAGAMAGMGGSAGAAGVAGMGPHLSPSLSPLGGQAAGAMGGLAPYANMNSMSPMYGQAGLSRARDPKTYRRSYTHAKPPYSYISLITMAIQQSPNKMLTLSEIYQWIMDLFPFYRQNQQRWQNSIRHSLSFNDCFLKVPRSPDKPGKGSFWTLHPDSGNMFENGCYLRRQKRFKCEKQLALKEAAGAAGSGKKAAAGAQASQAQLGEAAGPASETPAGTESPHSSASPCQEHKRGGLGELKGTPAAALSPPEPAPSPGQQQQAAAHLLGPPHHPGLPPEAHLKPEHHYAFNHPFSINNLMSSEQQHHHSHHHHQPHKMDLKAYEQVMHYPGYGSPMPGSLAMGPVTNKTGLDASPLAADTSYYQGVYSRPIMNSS
Method in brief: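 Measured: reporter mRNA induction or loss in HepG2 transiently carrying multiple cis-regulated reporter units, 24 h after dosing. Quantified by RT-PCR plus capillary electrophoresis, normalised to DMSO.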

[11] = ATG_FoxO_CIS: Attagene CIS-FACTORIAL HepG2 Assay for human Forkhead box O (FoxO) (AID 2282943); settings: HepG2 Attagene cis-reporter, FoxO element, mRNA; actives raise or lower the signal
Method in brief: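 Values reflect reporter mRNA induction or loss in HepG2 cells 24 h post-dosing, fitted bidirectionally with DMSO as negative control and baseline. Detection used RT-PCR and fluorescence capillary electrophoresis.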

[12] = ATG_GATA_CIS: Attagene CIS-FACTORIAL HepG2 Assay for human GATA Binding Protein (AID 2282944); settings: HepG2 GATA cis-element reporter, Attagene multiplex mRNA; actives raise or lower the signal
Method in brief: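 HepG2 cells transiently transfected with multiplexed cis-element reporter units measure endogenous GATA activity; after 24 h compound exposure, reporter mRNA quantified by RT-PCR and capillary electrophoresis. Changes fitted in both directions vs DMSO.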

[13] = ATG_ISRE_CIS: Attagene CIS-FACTORIAL HepG2 Assay for human Interferon Regulatory Factor 1 (IRF1) binding to an Interferon-Stimulated Response Element (ISRE) (AID 2282948); settings: HepG2 ISRE cis-reporter (Attagene), mRNA transcription readout; actives raise or lower the signal
Method in brief: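 Cell-based cis-reporter assay; HepG2; 24 h exposure; reporter mRNA by RT-PCR plus capillary electrophoresis fluorescence; activity in either direction scored relative to DMSO.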

[14] = ATG_M_32_CIS: Attagene CIS-FACTORIAL HepG2 Assay for M32 Transcription Factor (Internal Marker) (AID 2282949); settings: HepG2 Attagene cis-factorial M32 reporter, mRNA; actives raise or lower the signal;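 further: background control marker of the multiplexed CIS panel rather than a real target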
Method in brief: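 Following 24 h chemical exposure of HepG2 cells transiently expressing cis-promoter reporter constructs, reporter transcript levels were determined by RT-PCR with fluorescent labelling and capillary electrophoresis, then fitted bidirectionally against DMSO.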

[15] = ATG_M_06_CIS: Attagene CIS-FACTORIAL HepG2 Assay for M06 Transcription Factor (Internal Marker) (AID 2282950); settings: HepG2 Attagene CIS-FACTORIAL M06 internal marker reporter; actives raise or lower the signal
Method in brief: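 Internal background marker within multiplexed cis-reporter HepG2 system. Cells transiently transfected, dosed 24 h; reporter mRNA measured by RT-PCR, HpaI digestion and capillary electrophoresis. Bidirectional fit relative to DMSO.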

[16] = target: Hepatocyte nuclear factor 6 (Homo sapiens) (UniProt Q9UBC0); experiment: ATG_HNF6_CIS: Attagene CIS-FACTORIAL HepG2 Assay for human Hepatocyte Nuclear Factor 6 (HNF6) (AID 2282952); settings: HepG2 Attagene cis-factorial HNF6 reporter transcription; actives raise or lower the signal
Chain of Hepatocyte nuclear factor 6 (Homo sapiens) (Q9UBC0 whole entry, looked up): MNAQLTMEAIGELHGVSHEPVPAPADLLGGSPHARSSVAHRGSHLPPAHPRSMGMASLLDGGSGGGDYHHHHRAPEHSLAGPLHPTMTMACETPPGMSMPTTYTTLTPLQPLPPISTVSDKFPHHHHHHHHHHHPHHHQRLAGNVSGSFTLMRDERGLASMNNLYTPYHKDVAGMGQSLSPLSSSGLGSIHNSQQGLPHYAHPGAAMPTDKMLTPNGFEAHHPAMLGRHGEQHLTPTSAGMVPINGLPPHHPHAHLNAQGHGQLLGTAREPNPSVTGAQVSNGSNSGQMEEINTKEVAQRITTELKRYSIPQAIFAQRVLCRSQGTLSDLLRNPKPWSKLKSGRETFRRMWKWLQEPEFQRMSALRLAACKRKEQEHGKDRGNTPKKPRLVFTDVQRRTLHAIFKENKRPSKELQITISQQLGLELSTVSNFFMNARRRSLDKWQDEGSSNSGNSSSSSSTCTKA
Method in brief: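 Multiplexed mRNA reporter assay in transfected HepG2; 24 h dosing; RT-PCR plus capillary electrophoresis fluorescence; DMSO-referenced bidirectional curve fitting.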

[17] = ATG_MRE_CIS: Attagene CIS-FACTORIAL HepG2 Assay for human Metal Responsive Element (MRE) (AID 2282954); settings: HepG2 MRE cis-reporter transcription, Attagene multiplex; actives raise or lower the signal
Method in brief: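 HepG2 cells transiently transfected with multiple cis-element reporter units measure endogenous MTF1-driven transcription. After 24 h compound exposure, reporter mRNA is quantified by RT-PCR with 6-FAM labelling, HpaI digestion and capillary electrophoresis; bidirectional fits versus DMSO.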

[18] = ATG_Sox_CIS: Attagene CIS-FACTORIAL HepG2 Assay for human SRY-box transcription factor (SOX) (AID 2282960); settings: HepG2 Attagene cis-factorial SOX reporter, mRNA; actives raise or lower the signal
Method in brief: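 Gain- or loss-of-signal endpoint, fitted bidirectionally with DMSO as negative control. Based on reporter mRNA from transfected HepG2 cells harvested 24 h post-treatment and quantified via RT-PCR and capillary electrophoresis.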

[19] = target: Transcription factor Sp1 (Homo sapiens) (UniProt P08047); experiment: ATG_Sp1_CIS: Attagene CIS-FACTORIAL HepG2 Assay for human Specificity Protein 1 (Sp1) (AID 2282961); settings: HepG2 Sp1 cis-reporter transcription, actives raise or lower the signal
Chain of Transcription factor Sp1 (Homo sapiens) (P08047 whole entry, looked up, the tested form may be a part): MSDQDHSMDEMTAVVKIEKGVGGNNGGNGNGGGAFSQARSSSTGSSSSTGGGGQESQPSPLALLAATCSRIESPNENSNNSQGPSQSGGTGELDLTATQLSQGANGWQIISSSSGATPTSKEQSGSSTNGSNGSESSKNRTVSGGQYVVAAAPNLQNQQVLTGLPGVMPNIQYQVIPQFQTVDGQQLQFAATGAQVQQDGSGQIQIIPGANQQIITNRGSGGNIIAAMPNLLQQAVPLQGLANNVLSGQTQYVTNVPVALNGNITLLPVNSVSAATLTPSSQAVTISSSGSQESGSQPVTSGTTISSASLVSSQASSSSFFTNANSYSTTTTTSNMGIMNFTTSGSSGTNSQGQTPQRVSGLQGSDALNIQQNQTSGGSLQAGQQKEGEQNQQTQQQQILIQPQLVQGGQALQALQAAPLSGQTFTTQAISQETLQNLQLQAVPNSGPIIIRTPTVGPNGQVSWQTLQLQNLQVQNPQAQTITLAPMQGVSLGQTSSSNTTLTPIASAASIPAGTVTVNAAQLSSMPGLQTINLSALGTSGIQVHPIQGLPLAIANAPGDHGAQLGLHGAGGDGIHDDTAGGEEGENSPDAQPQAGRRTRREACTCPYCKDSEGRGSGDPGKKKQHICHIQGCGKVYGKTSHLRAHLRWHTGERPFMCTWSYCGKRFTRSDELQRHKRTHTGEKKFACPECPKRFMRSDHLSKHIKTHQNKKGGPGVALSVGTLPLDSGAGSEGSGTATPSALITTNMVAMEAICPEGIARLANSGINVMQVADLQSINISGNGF
Method in brief: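 Endpoint reflects endogenous Sp1 transcriptional activity, not an exogenous fusion protein: HepG2 cells with transfected cis-regulated reporters, 24 h dosing, RT-PCR/capillary electrophoresis mRNA read-out, DMSO-normalised bidirectional fit.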

[20] = target: Signal transducer and activator of transcription 3 (Homo sapiens) (UniProt P40763); experiment: ATG_STAT3_CIS: Attagene CIS-FACTORIAL HepG2 Assay for human Signal Transducer and Activator of Transcription 3 (STAT3) (AID 2282963); settings: HepG2, Attagene cis-factorial STAT3 reporter transcription; actives raise or lower the signal
Chain of Signal transducer and activator of transcription 3 (Homo sapiens) (P40763 whole entry, looked up): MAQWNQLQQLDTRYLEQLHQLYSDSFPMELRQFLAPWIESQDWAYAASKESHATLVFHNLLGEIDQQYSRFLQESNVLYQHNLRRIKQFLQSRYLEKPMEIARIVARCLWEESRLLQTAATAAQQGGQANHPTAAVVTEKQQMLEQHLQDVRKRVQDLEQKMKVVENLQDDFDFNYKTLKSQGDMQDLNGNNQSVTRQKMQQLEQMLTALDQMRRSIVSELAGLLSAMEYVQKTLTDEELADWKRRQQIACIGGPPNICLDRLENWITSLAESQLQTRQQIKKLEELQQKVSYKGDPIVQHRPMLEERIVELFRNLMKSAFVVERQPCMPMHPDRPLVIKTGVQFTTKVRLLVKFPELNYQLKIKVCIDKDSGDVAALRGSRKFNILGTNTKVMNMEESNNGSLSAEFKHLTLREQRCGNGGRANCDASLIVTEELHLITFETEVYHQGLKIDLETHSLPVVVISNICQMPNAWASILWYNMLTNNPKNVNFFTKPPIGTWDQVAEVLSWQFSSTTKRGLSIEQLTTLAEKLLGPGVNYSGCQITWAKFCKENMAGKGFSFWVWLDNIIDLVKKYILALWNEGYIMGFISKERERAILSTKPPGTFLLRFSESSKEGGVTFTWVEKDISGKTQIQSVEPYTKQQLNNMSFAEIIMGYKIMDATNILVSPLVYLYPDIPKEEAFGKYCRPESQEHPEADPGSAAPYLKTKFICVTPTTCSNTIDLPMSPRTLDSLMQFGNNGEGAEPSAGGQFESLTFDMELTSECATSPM
Method in brief: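 HepG2 cells transiently transfected with cis-element-driven multiple reporter transcription units; after 24 h chemical exposure, reporter mRNA measured by RT-PCR, 6-FAM primer-extension labelling, HpaI digestion and capillary electrophoresis. Bidirectional fitting versus DMSO baseline.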

Measured: outcome

CCCC=NO
inactive: all assays above

CCOP(=O)(OCC)OCC
inactive: all assays above

O=S(=O)(O)O
inactive: all assays above

CN(C)CCC#N
inactive: all assays above

C=C(Cl)CCl
inactive: all assays above

C[C@]12CCC(=O)C(O)=C1CC[C@@H]1[C@@H]2CC[C@]2(C)C(=O)CC[C@@H]12
inactive: all assays above
